# Compound activity (PubChem)
# Compounds with a hit are over-represented: about 6.2% of the library has one in this group of screens.
# NTR1 agonist: agonists of human neurotensin receptor NTR1; P30989; NTR1-U2OS beta-arrestin-GFP spot imaging, agonist mode; activation, % at 20 µM; hit rate 0.17% among 330,000;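 active = activation at or above 40% of the spot to cytoplasm intensity ratio, with at least 20 cells analyzed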
# Target sequence (P30989 whole entry, looked up): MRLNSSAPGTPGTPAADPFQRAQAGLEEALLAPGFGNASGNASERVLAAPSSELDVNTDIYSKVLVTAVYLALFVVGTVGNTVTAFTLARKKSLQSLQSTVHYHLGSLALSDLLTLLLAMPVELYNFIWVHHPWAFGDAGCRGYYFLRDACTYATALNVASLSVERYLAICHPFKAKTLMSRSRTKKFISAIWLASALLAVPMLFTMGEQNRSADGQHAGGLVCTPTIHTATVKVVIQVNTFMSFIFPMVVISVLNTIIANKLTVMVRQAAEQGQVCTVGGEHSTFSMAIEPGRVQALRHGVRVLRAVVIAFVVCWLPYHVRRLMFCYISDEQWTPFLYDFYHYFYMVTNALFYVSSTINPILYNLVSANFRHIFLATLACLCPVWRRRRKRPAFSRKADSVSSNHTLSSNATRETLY
# Mot1-301 SUMO: inhibitors of SUMOylation pathway: yeast Mot1-301 growth rescue; S. cerevisiae Mot1-301 growth rescue, ATP luminescence, 38.5C; percent above DMSO median, 100 means doubled; growth rescue, % at 18.8 µM; hit rate 1% among 320,000;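 active = every valid replicate shows activation above 250% relative to neutral control wells; inactive = the rest, any valid replicate at or below 250%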
# Cardio protect: protects H9c2 cardiomyocytes from peroxide injury | H2O2 injury protection, ATPLite, 2 h | protection from H2O2 cell death, % at 20 µM | hit rate 0.63% among 360,000;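 active = compounds giving at least 50% protection of heart cells from peroxide-induced death in the single-dose screen, raw or plate-pattern-corrected value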
# GRIN3A LBD mod: NR3A (human) ligand-binding domain modulation; NR3A LBD differential scanning fluorimetry, Tm shift; 0% = protein alone, 100% = glycine-bound protein; Tm shift relative to glycine control, % at 25 µM; hit rate 2.5% among 340,000; AID 1259313;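 active = melting temperature shift of at least 10% of the positive control shift, at one fixed dose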
# AI-2 QS mod: Vibrio harveyi AI-2 quorum sensing modulation. Vibrio harveyi JMH597 AI-2 luminescence/OD600 ratio, 9 h; stronger effect = lower value; strain lacks LuxN and CqsS sensors; 0 = neutral-control median. activity change, % at 7.5 µM. hit rate 0.4% among 300,000; in the data active = activity change below about -75%, passing the limit was not always enough;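 also: luminescence divided by OD600 gain over 9 h not by final OD600 alone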
# AHR activator: human AHR activation. activation, % at 5 µM. AHR-responsive luciferase reporter cells, luminescence. hit rate 2.5% among 320,000; in the data active = activation above about 47%
# Numbers stand for hits; i = inactive; nt = no result given.
SMILES,NTR1 agonist,Mot1-301 SUMO,Cardio protect,GRIN3A LBD mod,AI-2 QS mod,AHR activator
CCN1CCN(CC(=O)n2c3c(c4ccccc42)CC(C)CC3)CC1 (centres undefined),i,i,i,i,i,i
Cc1ccc(Cc2c(-c3cccc(Cl)c3)nc3c(C)cc(Br)cn23)cc1,nt,nt,i,nt,nt,nt
O=C1CNCc2[nH]c3ccccc3c2N1c1ccccc1,i,i,i,i,i,54
CC(Oc1cccc(Cl)c1)C(=O)Nc1nc(-c2ccccn2)cs1 (centres undefined),i,i,50,i,i,i
Cc1ccc2cc(CN(C(=O)c3ccncc3)C(C)C)c(=O)[nH]c2c1,i,305.9,i,i,i,i
Oc1cccc(C=NCc2ccccc2)c1,i,i,i,i,i,i
CC(=O)Nc1ccc(S(=O)(=O)N(C)CC(=O)N(C)Cc2sccc2C)cc1,i,i,i,i,nt,i
COc1ccc(C=CC(=O)c2cc(O)ccc2O)cc1,nt,nt,i,32,nt,nt
Cn1cc(/C=N/NC(=O)COc2ccccc2[N+](=O)[O-])c2ccccc21,i,i,i,i,i,58
N/C(=N\OC(=O)Nc1ccccc1)c1ncc([N+](=O)[O-])s1,i,i,i,36,-88,i
COc1cccc(C(=O)Nc2nnc(-c3cccs3)o2)c1,i,i,i,i,-84,i
O=c1c(-c2ccccc2)c(-c2ccccc2)oc2cc(O)cc(O)c12,i,i,i,20,i,i
COc1ccc2[nH]cc(C(=O)NCCc3ccccc3)c(=O)c2c1,i,i,i,i,i,74
COc1cc(NC(=S)Nc2ccccn2)cc(OC)c1,i,i,i,i,i,74
Cc1onc(-c2ccccc2)c1C(=O)Nc1cccc(S(=O)(=O)N2CCCCC2)c1,i,i,i,i,nt,i
CCC(C)C(=O)Nc1nc(C)c(-c2csc(Nc3ccc(Cl)cc3)n2)s1 (centres undefined),i,i,i,i,i,51
COc1ccc(OC)c(C2=NS(=O)(=O)N(C)C(C(=O)Nc3ccc(F)cc3F)=C2)c1,i,i,i,i,i,i
O=C(COC(=O)c1ccc(O)cc1O)Nc1ccc(Cl)cn1,i,i,i,i,-83,i
CCN(CC)c1ccc(C2Nc3cccc4cccc(c34)N2)c(O)c1,i,i,i,i,nt,71.2
COc1ccc(-c2cc(=O)oc3cc(OC(C)C(=O)NCc4ccccn4)ccc23)cc1 (centres undefined),i,i,i,i,i,i
Cc1nc(N2CCC(C)CC2)c2c(C)c(C(=O)Nc3cccc(C(F)(F)F)c3)sc2n1,i,i,i,12,i,i
CNc1ccc2ncc(-c3ccccc3C(C)=O)n2n1,nt,nt,i,nt,nt,nt
O=C(Nc1cccc(F)c1)C1CCCN1C(=O)OCc1ccccc1 (centres undefined),i,i,i,i,i,i
COc1ccc(S(=O)(=O)Nc2ccccc2C(=O)N2CCOCC2)cc1Cl,i,i,i,i,i,i
COc1ccccc1NC(=O)c1oc2ccccc2c1NC(=O)c1ccco1,i,i,i,i,i,i
SMILES,NTR1 agonist,Mot1-301 SUMO,Cardio protect,GRIN3A LBD mod,AI-2 QS mod,AHR activator
Cc1ccc(-c2nc3ccccc3c(=O)n2NC(=O)c2cccs2)cc1,i,i,i,i,i,52
CSCCC(NC(=O)COc1ccccc1)C(=O)OCc1ccc([N+](=O)[O-])cc1 (centres undefined),i,i,i,i,i,i
CCOCCCNC(=O)C(NC(=O)Cc1cccs1)c1ccccc1 (centres undefined),i,i,i,i,i,i
CC(Oc1ccccc1)C(=O)Nc1nc(-c2ccccn2)cs1 (centres undefined),i,nt,52,i,nt,nt
C/C(=N\Nc1nc2ccccc2[nH]1)c1ccc2c(c1)OCCO2,i,i,i,i,i,56.1
CN(/N=C/c1c[nH]c2ccccc12)c1cnn(-c2ccc(F)c(Cl)c2)c(=O)c1Cl,i,i,i,259,i,i
C=CCN(CC=C)CCOc1ccccc1F,i,i,i,i,i,i
c1ccc(-c2nnc(-c3ccccc3)o2)cc1,i,i,i,i,i,58.8
COc1ccc(C(C[N+](=O)[O-])c2c(C)cc3ccccn23)c(OC)c1 (centres undefined),i,i,i,i,i,i
O=C(/C=C/c1ccc(Cl)cc1)NCc1cccs1,i,i,i,i,i,i
NCCNc1ccc(C(=O)N2c3ccccc3Sc3ccccc32)cc1[N+](=O)[O-],i,i,i,i,i,i
COc1ccc(-c2nc(C#N)c(N3CCCCCC3)o2)cc1OC,i,347.6,i,i,i,i
Oc1c(Br)cc(Br)cc1C=NCc1ccc(F)cc1,i,i,60.4,i,i,i
CC(C)Cn1c(=O)c2ccccc2n2c(SCC(=O)N3c4ccccc4CC3C)nnc12 (centres undefined),i,i,i,20,i,i
Cc1ccsc1CNCC(O)c1ccccc1 (centres undefined),i,i,i,i,i,i
CCCCOC(=O)Nc1ccc(S(=O)(=O)Nn2cnnc2)cc1,i,i,i,i,i,i
COc1ccc(C(=O)N2CCN(c3nnnn3-c3ccccc3)CC2)cc1OC,i,i,i,i,i,i
COc1ccc(NCc2cc3ccccc3[nH]c2=O)cc1,i,i,62.4,i,i,i
COc1ccccc1-c1cccc([C@@H]2C[C@H]3[C@@H](CN2)CON3C)c1,nt,nt,i,i,nt,nt
COc1ccc(-c2nc(NC(=O)Cn3c(=O)oc4ccccc43)sc2C)cc1,i,i,i,i,i,70
Cc1ccc(-c2nc(Nc3ccc(N4CCOCC4)cc3)c3ccccc3n2)cc1,i,i,i,i,i,70
Cc1ccc(NC(N)=S)cc1,i,i,i,i,i,i
O=C(Nc1ccc2nc(-c3ccco3)[nH]c2c1)c1cccs1,i,i,i,13,i,i
COc1ccc(C(=O)N2CCN(Cc3cn[nH]c3-c3ccc(OC)cc3F)CC2)cc1,i,i,i,48,i,i
CC(=O)Nc1cc(-c2ccncc2)cn2c(-c3ccccc3)cnc12,nt,nt,i,nt,nt,nt
SMILES,NTR1 agonist,Mot1-301 SUMO,Cardio protect,GRIN3A LBD mod,AI-2 QS mod,AHR activator
CC(C)[C@H](NC(=O)[C@@H]1Cc2c([nH]c3ccccc23)C2c3ccccc3C(=O)N21)C(=O)N1CCC[C@H]1C(=O)O (some centres undefined),nt,nt,i,nt,nt,nt
COC(=O)N/N=C/c1cn(CCOc2ccc(OC)cc2)c2ccccc12,i,i,i,i,i,i
COc1ccc(OC)c(C(C[N+](=O)[O-])c2c(C)cc3ccccn23)c1 (centres undefined),50,i,i,i,i,i
COc1ccc(C(=O)Nc2ccc(NC(=O)c3cccs3)cc2)cc1Cl,i,i,i,34,i,i
O=C(N/N=C/c1ccncc1)c1sc2ccccc2c1Cl,i,i,i,13,i,i
COc1cccc(-c2c(C(=O)N/N=C(\C)c3ccco3)nnn2-c2nonc2N)c1,i,i,i,i,i,i
